Results taken from publication PMC5700166.

What follows are sequences tested against T1, GST-Aq-NF-kB (Amphimedon queenslandica, UniProt A9Y5G7 2-389) (assay: protein-binding microarray (PBM); PBM: ~300 nM protein, 6 mM HEPES pH 7.8, 80 mM KCl, 0.5 mM EDTA, 0.5 mM EGTA, 6% glycerol, 35 ng/ul poly-dIdC, 1% milk, 1 h, room temperature; Ap Aiptasia and Nv Nematostella (sea anemones) / Co Capsaspora / Aq Amphimedon (sponge) / Dm Drosophila / Hu human; RHD is the Rel homology domain; high values mean tight binding). Details: dsDNA, one strand shown.
T1 sequence: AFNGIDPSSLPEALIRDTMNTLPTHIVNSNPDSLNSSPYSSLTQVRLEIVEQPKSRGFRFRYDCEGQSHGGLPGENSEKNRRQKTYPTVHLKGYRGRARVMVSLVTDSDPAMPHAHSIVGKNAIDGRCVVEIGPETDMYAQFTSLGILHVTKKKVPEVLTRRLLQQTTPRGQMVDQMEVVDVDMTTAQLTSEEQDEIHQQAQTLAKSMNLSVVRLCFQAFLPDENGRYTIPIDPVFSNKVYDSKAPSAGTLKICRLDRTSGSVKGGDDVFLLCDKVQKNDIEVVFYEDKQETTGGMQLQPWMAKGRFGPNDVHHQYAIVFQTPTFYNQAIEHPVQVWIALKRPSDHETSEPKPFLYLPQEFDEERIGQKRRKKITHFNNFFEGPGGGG
“CCGATTAACATCAGGCCGTCCCCTGATGTTAATCGGGTCTTGATTCGCTTGACGCTGCTG” gave a binding signal of 5.74 z-score. Work on “CCGATTAACATCAAGGGAGTACCTGATGTTAATCGGGTCTTGATTCGCTTGACGCTGCTG” yielded a binding signal of 2.71 z-score. For “CCGATTAACATCAAAAATCCCGATGATGTTAATCGGGTCTTGATTCGCTTGACGCTGCTG”, the binding signal was 4.05 z-score. “CCGATTAACATCAGGGAATGACCTGATGTTAATCGGGTCTTGATTCGCTTGACGCTGCTG” showed a binding signal of 5.79 z-score. Work on “CCGATTAACATCAGGGGAGGTACTGATGTTAATCGGGTCTTGATTCGCTTGACGCTGCTG” yielded a binding signal of 4.35 z-score. With “CCGATTAACATCAAATAAATCCCTGATGTTAATCGGGTCTTGATTCGCTTGACGCTGCTG” the binding signal was 5.06 z-score. Sequence “CCGATTAACATCAAAATAATCCCTGATGTTAATCGGGTCTTGATTCGCTTGACGCTGCTG” has a binding signal of 5.15 z-score. For “CCGATTAACATCAGGGAAACCCATGATGTTAATCGGGTCTTGATTCGCTTGACGCTGCTG”, the binding signal was 4.85 z-score. With “CCGATTAACATCAGAATTCCCACTGATGTTAATCGGGTCTTGATTCGCTTGACGCTGCTG” the binding signal was 3.19 z-score. “CCGATTAACATCAGGATCTTCCCTGATGTTAATCGGGTCTTGATTCGCTTGACGCTGCTG” showed a binding signal of 5.89 z-score. “CCGATTAACATCAGGGGAGCCCCTGATGTTAATCGGGTCTTGATTCGCTTGACGCTGCTG” was tested, and the binding signal was 8.27 z-score. With “CCGATTAACATCACGTAAACCCCTGATGTTAATCGGGTCTTGATTCGCTTGACGCTGCTG” the binding signal was 3.41 z-score. For “CCGATTAACATCAGGATTGCCCCTGATGTTAATCGGGTCTTGATTCGCTTGACGCTGCTG”, the binding signal was 5.63 z-score. “CCGATTAACATCAGATTCTCCCCTGATGTTAATCGGGTCTTGATTCGCTTGACGCTGCTG” showed a binding signal of 4.43 z-score. Sequence “CCGATTAACATCAGGAAACACCCTGATGTTAATCGGGTCTTGATTCGCTTGACGCTGCTG” has a binding signal of 6.01 z-score. With “CCGATTAACATCAGGACTACCCCTGATGTTAATCGGGTCTTGATTCGCTTGACGCTGCTG” the binding signal was 6.48 z-score. For “CCGATTAACATCAGGCTTTTCCCTGATGTTAATCGGGTCTTGATTCGCTTGACGCTGCTG”, the binding signal was 6.49 z-score. In the case of “CCGATTAACATCAAAGAAGCCCCTGATGTTAATCGGGTCTTGATTCGCTTGACGCTGCTG”, the binding signal is reported as 5.13 z-score. With “CCGATTAACATCATCCCCGTGTCTGATGTTAATCGGGTCTTGATTCGCTTGACGCTGCTG” the binding signal was 3.87 z-score. For “CCGATTAACATCAGGGTGTTTTATGATGTTAATCGGGTCTTGATTCGCTTGACGCTGCTG”, the binding signal was 4.69 z-score. For “CCGATTAACATCAAACAATTCCCTGATGTTAATCGGGTCTTGATTCGCTTGACGCTGCTG”, the binding signal was 4.85 z-score. “CCGATTAACATCAGGAACTACCCTGATGTTAATCGGGTCTTGATTCGCTTGACGCTGCTG” was tested, and the binding signal was 5.04 z-score. “CCGATTAACATCAGGGGGTTAGATGATGTTAATCGGGTCTTGATTCGCTTGACGCTGCTG” showed a binding signal of 3.58 z-score. For “CCGATTAACATCAGGGAACCCCATGATGTTAATCGGGTCTTGATTCGCTTGACGCTGCTG”, the binding signal was 4.59 z-score. “CCGATTAACATCAAGTTTTCCCATGATGTTAATCGGGTCTTGATTCGCTTGACGCTGCTG” was tested, and the binding signal was 2.83 z-score. “CCGATTAACATCAGGGAATCCTATGATGTTAATCGGGTCTTGATTCGCTTGACGCTGCTG” was tested, and the binding signal was 4.15 z-score. “CCGATTAACATCAAGTACTTCCCTGATGTTAATCGGGTCTTGATTCGCTTGACGCTGCTG” showed a binding signal of 3.13 z-score. “CCGATTAACATCAAAAAGTTCCCTGATGTTAATCGGGTCTTGATTCGCTTGACGCTGCTG” gave a binding signal of 5.9 z-score. For “CCGATTAACATCAGGGAATTATATGATGTTAATCGGGTCTTGATTCGCTTGACGCTGCTG”, the binding signal was 6.69 z-score. Sequence “CCGATTAACATCACGTCCCCCCCTGATGTTAATCGGGTCTTGATTCGCTTGACGCTGCTG” has a binding signal of 4.49 z-score. With “CCGATTAACATCACATTCTCCCCTGATGTTAATCGGGTCTTGATTCGCTTGACGCTGCTG” the binding signal was 3.34 z-score. For “CCGATTAACATCACGTGTTTCCCTGATGTTAATCGGGTCTTGATTCGCTTGACGCTGCTG”, the binding signal was 3.35 z-score. “CCGATTAACATCAAGGGATTCCCTGATGTTAATCGGGTCTTGATTCGCTTGACGCTGCTG” was tested, and the binding signal was 6.56 z-score. Sequence “CCGATTAACATCAGGGAGATACCTGATGTTAATCGGGTCTTGATTCGCTTGACGCTGCTG” has a binding signal of 7.69 z-score. For “CCGATTAACATCAAGCACCCCCTTGATGTTAATCGGGTCTTGATTCGCTTGACGCTGCTG”, the binding signal was 4.66 z-score. In the case of “CCGATTAACATCAGATGTCCCCCTGATGTTAATCGGGTCTTGATTCGCTTGACGCTGCTG”, the binding signal is reported as 4.73 z-score. Work on “CCGATTAACATCACACCCCCCCCTGATGTTAATCGGGTCTTGATTCGCTTGACGCTGCTG” yielded a binding signal of 4.16 z-score. “CCGATTAACATCAGCGAATTCCCTGATGTTAATCGGGTCTTGATTCGCTTGACGCTGCTG” gave a binding signal of 3.61 z-score. “CCGATTAACATCACGGAATACCCTGATGTTAATCGGGTCTTGATTCGCTTGACGCTGCTG” gave a binding signal of 4.52 z-score. With “CCGATTAACATCAAATGGGAATTTGATGTTAATCGGGTCTTGATTCGCTTGACGCTGCTG” the binding signal was 2.35 z-score.
